Source: the supplement of paper PMC11732987, “Enantioselective OTUD7B fragment discovery through chemoproteomics screening and high-throughput optimisation” (Communications Chemistry, 2025)

How the values were obtained:
Experiment in all cases: log2 ratio of Biotin-Ahx-Ub-VS probe labelling (fragment/DMSO); higher = less target engagement (more negative = stronger competition), active = hit call of the paper (q ≤ 0.05, log2 ratio ≤ -1)
Details in all cases: compound concentration: 200 uM; treatment time: 3 h
[1] = target: USP34 (UniProt Q70CQ2)
Chain of USP34 (Q70CQ2 whole entry, the tested form may be a part): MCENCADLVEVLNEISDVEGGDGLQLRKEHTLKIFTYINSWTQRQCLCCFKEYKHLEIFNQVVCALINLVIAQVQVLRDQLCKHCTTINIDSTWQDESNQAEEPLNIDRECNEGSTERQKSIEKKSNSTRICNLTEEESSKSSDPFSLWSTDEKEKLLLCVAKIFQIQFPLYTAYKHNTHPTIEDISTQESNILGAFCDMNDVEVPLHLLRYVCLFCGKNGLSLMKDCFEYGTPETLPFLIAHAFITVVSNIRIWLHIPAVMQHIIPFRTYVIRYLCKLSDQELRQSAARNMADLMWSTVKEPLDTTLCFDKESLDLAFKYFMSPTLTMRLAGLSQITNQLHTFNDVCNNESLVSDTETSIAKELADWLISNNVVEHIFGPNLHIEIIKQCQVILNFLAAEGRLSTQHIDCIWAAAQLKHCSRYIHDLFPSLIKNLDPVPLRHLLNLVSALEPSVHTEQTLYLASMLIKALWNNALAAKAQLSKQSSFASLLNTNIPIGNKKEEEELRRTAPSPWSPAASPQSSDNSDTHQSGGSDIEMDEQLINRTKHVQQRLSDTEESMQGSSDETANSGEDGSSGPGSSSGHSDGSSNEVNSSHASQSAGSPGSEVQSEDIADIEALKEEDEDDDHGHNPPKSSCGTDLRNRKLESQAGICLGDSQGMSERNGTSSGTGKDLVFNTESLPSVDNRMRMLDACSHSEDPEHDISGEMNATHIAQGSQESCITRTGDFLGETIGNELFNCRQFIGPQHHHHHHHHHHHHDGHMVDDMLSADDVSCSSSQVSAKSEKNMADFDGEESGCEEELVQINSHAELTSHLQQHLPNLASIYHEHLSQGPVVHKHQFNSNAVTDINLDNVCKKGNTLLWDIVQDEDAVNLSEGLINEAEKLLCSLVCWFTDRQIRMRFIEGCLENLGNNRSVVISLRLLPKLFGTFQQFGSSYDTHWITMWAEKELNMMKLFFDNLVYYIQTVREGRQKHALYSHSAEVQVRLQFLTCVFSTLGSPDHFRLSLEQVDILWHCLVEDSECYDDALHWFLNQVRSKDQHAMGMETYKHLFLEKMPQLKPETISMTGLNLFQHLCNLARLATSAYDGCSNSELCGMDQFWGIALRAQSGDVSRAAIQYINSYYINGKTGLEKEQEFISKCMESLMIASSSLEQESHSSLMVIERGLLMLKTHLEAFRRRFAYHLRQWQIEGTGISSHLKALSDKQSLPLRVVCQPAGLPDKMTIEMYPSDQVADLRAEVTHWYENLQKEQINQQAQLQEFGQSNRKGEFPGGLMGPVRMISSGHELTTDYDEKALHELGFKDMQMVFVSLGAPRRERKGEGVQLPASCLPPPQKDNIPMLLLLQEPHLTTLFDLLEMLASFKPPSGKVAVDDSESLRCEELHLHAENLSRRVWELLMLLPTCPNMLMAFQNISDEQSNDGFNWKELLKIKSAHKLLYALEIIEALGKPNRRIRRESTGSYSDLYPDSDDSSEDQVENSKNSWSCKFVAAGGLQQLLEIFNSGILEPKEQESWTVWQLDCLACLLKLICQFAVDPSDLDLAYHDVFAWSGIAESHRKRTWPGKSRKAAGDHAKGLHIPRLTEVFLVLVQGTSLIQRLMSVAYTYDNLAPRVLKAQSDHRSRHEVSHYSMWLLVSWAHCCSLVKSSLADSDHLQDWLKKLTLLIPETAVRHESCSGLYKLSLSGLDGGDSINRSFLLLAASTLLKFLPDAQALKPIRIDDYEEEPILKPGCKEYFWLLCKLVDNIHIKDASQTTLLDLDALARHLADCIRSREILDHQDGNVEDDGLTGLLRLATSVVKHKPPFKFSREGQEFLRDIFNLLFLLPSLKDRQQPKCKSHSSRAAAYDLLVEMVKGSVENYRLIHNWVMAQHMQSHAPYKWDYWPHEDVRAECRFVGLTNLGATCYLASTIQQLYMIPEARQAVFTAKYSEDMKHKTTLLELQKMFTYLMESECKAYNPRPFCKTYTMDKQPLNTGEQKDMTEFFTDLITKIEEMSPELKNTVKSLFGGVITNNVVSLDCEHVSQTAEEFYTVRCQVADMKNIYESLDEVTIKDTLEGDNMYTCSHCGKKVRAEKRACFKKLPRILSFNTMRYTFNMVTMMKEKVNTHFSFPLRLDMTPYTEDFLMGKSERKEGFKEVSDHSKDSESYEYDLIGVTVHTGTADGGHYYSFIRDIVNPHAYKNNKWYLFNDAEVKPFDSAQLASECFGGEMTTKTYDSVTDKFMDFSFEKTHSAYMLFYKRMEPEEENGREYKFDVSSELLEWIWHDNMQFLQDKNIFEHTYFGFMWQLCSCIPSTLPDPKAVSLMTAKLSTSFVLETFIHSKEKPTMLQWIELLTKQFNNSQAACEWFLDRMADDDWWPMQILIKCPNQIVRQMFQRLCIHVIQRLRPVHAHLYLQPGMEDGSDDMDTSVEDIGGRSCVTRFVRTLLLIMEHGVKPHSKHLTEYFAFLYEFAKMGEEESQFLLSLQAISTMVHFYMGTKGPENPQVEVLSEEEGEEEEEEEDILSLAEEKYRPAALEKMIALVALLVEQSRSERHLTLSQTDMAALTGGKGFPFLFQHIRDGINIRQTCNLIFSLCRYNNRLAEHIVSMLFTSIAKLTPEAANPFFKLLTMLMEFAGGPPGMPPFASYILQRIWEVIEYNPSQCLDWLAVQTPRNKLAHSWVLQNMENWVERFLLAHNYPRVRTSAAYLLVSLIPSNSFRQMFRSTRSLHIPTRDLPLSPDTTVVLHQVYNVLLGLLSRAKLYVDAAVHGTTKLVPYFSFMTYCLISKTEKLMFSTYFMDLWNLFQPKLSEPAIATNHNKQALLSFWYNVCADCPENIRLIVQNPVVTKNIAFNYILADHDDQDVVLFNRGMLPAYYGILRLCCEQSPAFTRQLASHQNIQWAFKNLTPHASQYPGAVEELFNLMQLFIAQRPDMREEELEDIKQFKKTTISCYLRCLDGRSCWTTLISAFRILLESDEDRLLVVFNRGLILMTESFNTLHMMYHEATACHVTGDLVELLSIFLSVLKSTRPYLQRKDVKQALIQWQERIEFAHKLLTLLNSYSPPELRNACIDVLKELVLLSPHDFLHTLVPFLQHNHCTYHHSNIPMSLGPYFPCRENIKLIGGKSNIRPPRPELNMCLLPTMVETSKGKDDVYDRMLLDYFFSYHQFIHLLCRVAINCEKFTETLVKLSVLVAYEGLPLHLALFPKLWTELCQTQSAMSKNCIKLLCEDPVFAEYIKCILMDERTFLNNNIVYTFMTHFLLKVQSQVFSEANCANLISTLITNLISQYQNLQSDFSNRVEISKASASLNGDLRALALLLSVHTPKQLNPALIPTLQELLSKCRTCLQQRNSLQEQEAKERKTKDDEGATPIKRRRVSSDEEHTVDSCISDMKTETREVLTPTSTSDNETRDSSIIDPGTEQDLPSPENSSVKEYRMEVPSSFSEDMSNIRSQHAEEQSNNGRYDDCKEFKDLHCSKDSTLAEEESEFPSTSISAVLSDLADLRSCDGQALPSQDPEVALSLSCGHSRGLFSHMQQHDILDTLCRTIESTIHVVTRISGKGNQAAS
How it was run: (§1)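 Labelled DUBs from HEK293T lysate were NeutrAvidin-enriched, digested with LysC and trypsin, and run by diaPASEF LC-MS/MS. Before that, each 495 µg sample in Tris/CHAPS/IGEPAL buffer with protease inhibitors was treated in triplicate with fragment at 200 µM or vehicle for 3 h, then with Biotin-Ahx-Ub-VS at 0.5 µM final for 1 h. Values are average log2 ratios of fragment over vehicle by unpaired t-test, based on global-median-normalised Spectronaut label-free quantities from proteins with ≥2 unique peptides.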

[2] = target: T1, USP36 (UniProt Q9P275)
T1 sequence (whole entry): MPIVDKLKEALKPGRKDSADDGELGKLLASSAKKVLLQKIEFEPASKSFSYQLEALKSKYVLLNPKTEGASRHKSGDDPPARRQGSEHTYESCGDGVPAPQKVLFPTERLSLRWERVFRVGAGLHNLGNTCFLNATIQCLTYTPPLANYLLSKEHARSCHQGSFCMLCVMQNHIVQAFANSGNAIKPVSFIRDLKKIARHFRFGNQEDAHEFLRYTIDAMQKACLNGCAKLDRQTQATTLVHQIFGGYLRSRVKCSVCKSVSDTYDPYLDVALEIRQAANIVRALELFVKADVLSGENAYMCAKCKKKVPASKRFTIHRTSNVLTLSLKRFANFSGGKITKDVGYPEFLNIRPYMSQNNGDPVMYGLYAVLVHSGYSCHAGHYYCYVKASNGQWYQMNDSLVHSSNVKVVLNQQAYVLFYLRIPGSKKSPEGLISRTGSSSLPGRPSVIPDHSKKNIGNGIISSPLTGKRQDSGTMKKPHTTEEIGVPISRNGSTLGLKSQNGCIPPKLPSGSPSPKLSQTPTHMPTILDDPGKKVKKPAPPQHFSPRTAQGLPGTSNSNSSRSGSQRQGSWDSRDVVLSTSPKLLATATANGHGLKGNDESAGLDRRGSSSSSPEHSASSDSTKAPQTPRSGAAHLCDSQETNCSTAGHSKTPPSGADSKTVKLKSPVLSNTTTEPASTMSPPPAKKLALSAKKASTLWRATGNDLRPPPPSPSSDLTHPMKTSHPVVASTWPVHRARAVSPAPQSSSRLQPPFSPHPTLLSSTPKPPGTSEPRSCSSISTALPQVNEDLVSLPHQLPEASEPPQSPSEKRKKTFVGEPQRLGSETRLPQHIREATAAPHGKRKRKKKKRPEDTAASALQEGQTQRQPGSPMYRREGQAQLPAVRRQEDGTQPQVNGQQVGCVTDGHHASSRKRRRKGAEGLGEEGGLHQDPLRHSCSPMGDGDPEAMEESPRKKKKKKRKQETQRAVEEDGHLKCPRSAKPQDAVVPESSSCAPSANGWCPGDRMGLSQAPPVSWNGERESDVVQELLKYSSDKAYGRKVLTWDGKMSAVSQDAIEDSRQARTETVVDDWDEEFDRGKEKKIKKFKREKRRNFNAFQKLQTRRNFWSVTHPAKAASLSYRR
How it was run: as §1

[3] = target: T2, USP38 (UniProt Q8NB14)
T2 sequence (whole entry): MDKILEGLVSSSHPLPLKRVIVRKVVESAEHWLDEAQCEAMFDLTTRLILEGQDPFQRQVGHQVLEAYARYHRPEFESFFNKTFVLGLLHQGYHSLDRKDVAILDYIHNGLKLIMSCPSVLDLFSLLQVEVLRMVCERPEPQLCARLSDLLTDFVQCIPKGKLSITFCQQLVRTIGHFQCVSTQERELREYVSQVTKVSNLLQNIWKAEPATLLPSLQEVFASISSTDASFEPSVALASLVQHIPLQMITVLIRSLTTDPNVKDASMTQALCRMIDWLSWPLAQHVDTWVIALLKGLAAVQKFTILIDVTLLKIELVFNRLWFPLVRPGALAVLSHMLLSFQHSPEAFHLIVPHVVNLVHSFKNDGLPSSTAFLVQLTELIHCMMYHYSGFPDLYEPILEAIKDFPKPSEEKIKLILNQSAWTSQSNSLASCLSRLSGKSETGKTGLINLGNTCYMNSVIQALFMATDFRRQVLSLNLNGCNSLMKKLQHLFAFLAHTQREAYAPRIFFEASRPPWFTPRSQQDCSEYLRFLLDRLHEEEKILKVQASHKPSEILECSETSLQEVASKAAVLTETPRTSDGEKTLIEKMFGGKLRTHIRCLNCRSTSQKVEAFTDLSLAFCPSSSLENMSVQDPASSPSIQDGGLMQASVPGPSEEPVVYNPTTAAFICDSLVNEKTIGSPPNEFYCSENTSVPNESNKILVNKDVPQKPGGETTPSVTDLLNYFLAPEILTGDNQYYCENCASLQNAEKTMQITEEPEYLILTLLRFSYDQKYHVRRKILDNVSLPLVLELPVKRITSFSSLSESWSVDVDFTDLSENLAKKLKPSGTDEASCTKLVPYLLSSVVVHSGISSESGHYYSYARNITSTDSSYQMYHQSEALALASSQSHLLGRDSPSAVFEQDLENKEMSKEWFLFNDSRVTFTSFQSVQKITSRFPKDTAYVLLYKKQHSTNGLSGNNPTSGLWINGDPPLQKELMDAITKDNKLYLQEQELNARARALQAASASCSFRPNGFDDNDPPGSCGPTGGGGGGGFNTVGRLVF
How it was run: as §1

[4] = target: T3, USP39 (UniProt Q53GS9)
T3 sequence (whole entry): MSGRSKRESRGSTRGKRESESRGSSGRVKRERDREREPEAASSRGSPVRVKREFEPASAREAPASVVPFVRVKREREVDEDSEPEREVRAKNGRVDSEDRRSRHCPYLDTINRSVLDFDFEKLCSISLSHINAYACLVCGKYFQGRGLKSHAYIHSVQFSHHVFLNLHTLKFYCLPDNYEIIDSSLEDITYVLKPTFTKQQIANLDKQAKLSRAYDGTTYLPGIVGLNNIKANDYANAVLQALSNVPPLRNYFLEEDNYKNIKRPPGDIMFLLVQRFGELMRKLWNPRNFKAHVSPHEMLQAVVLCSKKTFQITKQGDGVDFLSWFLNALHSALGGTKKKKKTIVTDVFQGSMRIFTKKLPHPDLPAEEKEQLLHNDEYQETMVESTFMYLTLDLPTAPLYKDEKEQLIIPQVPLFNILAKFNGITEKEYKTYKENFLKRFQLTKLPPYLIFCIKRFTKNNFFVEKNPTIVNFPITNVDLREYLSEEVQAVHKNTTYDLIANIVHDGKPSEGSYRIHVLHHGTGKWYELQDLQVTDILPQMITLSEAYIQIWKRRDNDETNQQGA
How it was run: as §1

[5] = target: T4, USP4 (UniProt Q13107)
T4 sequence (whole entry): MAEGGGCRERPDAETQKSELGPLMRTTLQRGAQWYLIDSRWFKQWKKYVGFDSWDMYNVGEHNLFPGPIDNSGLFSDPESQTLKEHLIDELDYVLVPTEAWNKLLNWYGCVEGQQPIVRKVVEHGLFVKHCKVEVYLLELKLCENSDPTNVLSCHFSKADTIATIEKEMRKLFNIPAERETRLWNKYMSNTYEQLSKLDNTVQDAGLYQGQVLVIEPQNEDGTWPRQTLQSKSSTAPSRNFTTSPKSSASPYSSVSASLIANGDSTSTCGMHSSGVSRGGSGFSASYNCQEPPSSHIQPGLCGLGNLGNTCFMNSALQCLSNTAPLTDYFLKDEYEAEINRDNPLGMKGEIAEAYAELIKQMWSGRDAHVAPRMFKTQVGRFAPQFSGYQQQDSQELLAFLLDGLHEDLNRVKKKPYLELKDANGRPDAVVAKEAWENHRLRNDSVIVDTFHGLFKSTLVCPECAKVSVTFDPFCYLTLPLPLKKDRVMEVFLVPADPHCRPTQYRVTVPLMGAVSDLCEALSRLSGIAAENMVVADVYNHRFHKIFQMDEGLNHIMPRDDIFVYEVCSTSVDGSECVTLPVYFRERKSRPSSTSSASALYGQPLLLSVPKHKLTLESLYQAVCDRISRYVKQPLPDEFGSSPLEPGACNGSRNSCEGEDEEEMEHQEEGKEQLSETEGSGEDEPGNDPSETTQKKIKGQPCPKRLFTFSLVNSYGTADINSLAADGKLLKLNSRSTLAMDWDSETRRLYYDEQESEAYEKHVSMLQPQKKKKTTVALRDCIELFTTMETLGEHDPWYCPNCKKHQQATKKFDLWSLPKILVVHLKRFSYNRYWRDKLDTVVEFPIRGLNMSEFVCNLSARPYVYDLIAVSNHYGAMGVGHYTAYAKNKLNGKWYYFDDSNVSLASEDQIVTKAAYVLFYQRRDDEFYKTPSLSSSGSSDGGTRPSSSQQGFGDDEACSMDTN
How it was run: as §1

Measured: log2 ratio of Biotin-Ahx-Ub-VS probe labelling

O=C(CCl)N[C@H]1CCS(=O)(=O)c2ccccc21
inactive: [1] -0.277 | [2] -0.115 | [3] -0.13 | [4] -0.176 | [5] -0.212
